In PubChem BioAssay (NCATS) one finds activation, Potency and activity change, negative = inhibition data, which are given here for 26 compounds.

Values joined by “and” are separate entries in the source; they are usually repeats but may differ in a detail not shown here. Equal values may be shown once. Results filed as inconclusive are left out. Values without a mark were called inactive. Active and inactive are the calls of the source. Calls follow the shape of the dose curve; as a rule, active = well fitted curve in the direction sought with a large enough effect; inconclusive = small, poorly fitted or top-dose-only effect, or another doubt; inactive = no such curve, though single readings can be large; an effect the other way counts as inactive or inconclusive. Square brackets hold non-standard residues; d marks the D form. Peptide text beside a SMILES is read from it. * marks the point of attachment. PhLac = O=C(O)[CH](O)Cc1ccccc1; NMeV = CN[CH](C(=O)O)C(C)C; Cbz = O=C(OCc1ccccc1)*; CH2F = FC*

Assay [1] addresses Cellular tumor antigen p53 (Homo sapiens) (UniProt P04637). The assay can be described thus: Primary qHTS for small molecule compounds that upregulate eGFP-tagged delta133p53alpha (in N-terminal) cells. (AID 2060322). Also: nearly all actives have a fitted effect of over 75% in size. Also: potency is read from the fitted curve at half-maximal effect.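 As to activation: series mostly up to about 56 µM; 0% = DMSO vehicle and 100% = reference activator.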 The following applies: NCI-H358 eGFP-delta133p53alpha fluorescence, 24 h; activation: active compounds read high. Put shortly:
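NCI-H358 cells pre-induced 24 h with 10 ng/ml doxycycline to express N-terminal eGFP-delta133p53alpha, then dosed 24 h at 37C without doxycycline; fixed, Hoechst-stained, GFP intensity by laser scanning cytometry, normalized to DMSO (0%) and 57.5 uM 5-azacytidine (100%).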

The target in assay [2] is Aldehyde dehydrogenase, mitochondrial (Homo sapiens) (UniProt P05091). The assay can be described thus: qHTS for Inhibitors of the Aldehyde Dehydrogenase Family (ALDH2) Primary screen (AID 2061308).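 Also: plate controls were vehicle for no effect and reference inhibitor for full effect; nearly all actives have a fitted effect of over 55% in size.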
Assay [3] concerns the target Retinaldehyde dehydrogenase 3 (Homo sapiens) (UniProt P47895). The assay can be described thus: qHTS for Inhibitors of the Aldehyde Dehydrogenase Family (ALDH1A3) Primary screen (AID 2061315).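 Also: plate controls were DMSO vehicle for no effect and reference inhibitor for full effect.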

Sequence of Cellular tumor antigen p53 (Homo sapiens) (P04637 whole entry, looked up): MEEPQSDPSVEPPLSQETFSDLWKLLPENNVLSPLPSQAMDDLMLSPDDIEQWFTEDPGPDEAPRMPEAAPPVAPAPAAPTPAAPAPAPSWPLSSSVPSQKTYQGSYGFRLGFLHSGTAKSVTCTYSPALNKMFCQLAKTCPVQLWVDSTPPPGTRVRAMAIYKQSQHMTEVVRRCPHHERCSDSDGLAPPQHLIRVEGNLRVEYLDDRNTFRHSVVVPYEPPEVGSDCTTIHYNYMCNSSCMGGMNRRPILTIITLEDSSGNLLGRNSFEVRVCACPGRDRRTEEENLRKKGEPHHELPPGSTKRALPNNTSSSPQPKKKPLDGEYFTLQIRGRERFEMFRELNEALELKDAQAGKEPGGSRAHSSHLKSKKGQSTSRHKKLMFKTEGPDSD

As to `CCCC1=CC2=C(CO1)C(=O)C(C)(OC(=O)c1c(C)cc(OC)cc1O)C(O)C2` (stereo not drawn), in assay [1], the activation was -24.4%. Besides, the Potency result in assay [2] and in assay [3] was “inactive” in each case.

Consider `C=C1CC[C@@H]2[C@@](C)(CO[C@@H]3O[C@H](CO)C(O)[C@H](O)C3O)[C@H](O)CC[C@@]2(C)[C@@H]1CC/C(C)=C/CO` (stereo partly drawn), for which the activation in assay [1] was -5.36%. The Potency entry in assay [2] and in assay [3] was “inactive” each time.

With `NC(=NCCCCCCN=C(N)/N=C(\N)Nc1ccc(Cl)cc1)/N=C(\N)Nc1ccc(Cl)cc1`, the Potency in assay [1] is 30.1 µM (active). Moreover, the Potency result in assay [2] and in assay [3] was “inactive” throughout.

Consider `CC(C)=CCc1cc(O[C@@H]2O[C@H](CO[C@@H]3OC[C@](O)(CO)[C@H]3O)[C@@H](O)[C@H](O)[C@H]2O)ccc1O`, for which the activation in assay [1] is 22.1%. Further, the Potency entry in assay [2] and in assay [3] was “inactive” each time.

Turning to `Nc1nc(Nc2ccc3c(c2)CCC(N2CCCC2)CC3)nn1-c1cc2c(nn1)-c1ccccc1CCC2` (stereo not drawn), in assay [1], the Potency is 26.9 µM (active). Moreover, the Potency entry in assay [2] and in assay [3] was “inactive” throughout.

On to `CC(C(=O)Nc1cc(C#N)ccc1CCCC(=O)O)c1ccc(F)c2ccccc12` (stereo not drawn), for which the activation in assay [1] was 17.9%. Besides, the Potency entry in assay [2] and in assay [3] was “inactive” each time.

`C/C=C/C=C/C=C/C(=O)N(C)C(C(=O)NC(C)C(=O)N1CCCC1C(N)=O)C(C)C` (stereo not drawn): the activation in assay [1] was 17.6%. The Potency entry in assay [2] and in assay [3] was “inactive” each time.

In the case of `COC(=O)CC[C@H](NC(=O)[C@H](CC(C)C)NC(=O)OCc1ccccc1)C(=O)N[C@@H](Cc1cnc[nH]1)C(=O)N[C@@H](CC(=O)OC)C(=O)CF` (Cbz-LE(OMe)HD(OMe)-CH2F), in assay [1], the activation was 23.7%. Moreover, the values for the activity change, negative = inhibition in assay [2] and in assay [3] were -2.9% [at 11.2 µM] and -9.94% [at 11.2 µM], respectively.

In the case of `CC(C)C(C(=O)N1CCCC1C(=O)O)N(C)C(=O)C(O)Cc1ccccc1` (stereo not drawn) (H-[PhLac]-[NMeV]-Pro-OH; configuration not given here), in assay [1], the activation is 22.3%. The Potency result in assay [2] and in assay [3] was “inactive” throughout.

On to `CC(C)c1ccc2c(c1)C(O)CC1C(C)(CO)CCCC21C` (stereo not drawn), for which the activation in assay [1] was -12.5%. Besides, the Potency result in assay [2] and in assay [3] was “inactive” each time.

On to `CC(C)=C1C[C@@]2(C)C(=CC1=O)CC[C@@H](O)[C@@H]2C`, for which the activation in assay [1] was 4.58%. In addition, the Potency result in assay [2] and in assay [3] was “inactive” throughout.

On to `C=C1CCC2(OC1)OC1CC3C4CC=C5CC(O)CC(O[C@@H]6OC[C@H](OC(=O)C(O)C(C)CC)[C@H](O)[C@H]6O[C@@H]6O[C@@H](C)[C@H](O)[C@@H](O)[C@H]6O)C5(C)C4CCC3(C)C1C2C` (stereo partly drawn), for which, in assay [1], the activation is 11.6%. For the same compound, the Potency result in assay [2] and in assay [3] was “inactive” in each case.

Turning to `CC/C=C/C=C/C1(C)OC(CC(CO)OC)=CC1=O` (stereo not drawn), the activation in assay [1] is 1.79%. For the same compound, the Potency entry in assay [2] and in assay [3] was “inactive” throughout.

With `Nc1nc2c(c(=O)[nH]1)C[C@@H](CCc1ccc(C(=O)N[C@@H](CCC(=O)O)C(=O)O)cc1)CN2`, in assay [1], the activation was 8.33%. Further, the Potency entry in assay [2] and in assay [3] was “inactive” each time.

For the compound `C=C1C(=O)O[C@@H]2C[C@@]3(C)C[C@@H](O)C[C@H](C)C3=C[C@H]12`, in assay [1], the Potency is 23.9 µM (active). Also, the Potency entry in assay [2] and in assay [3] was “inactive” throughout.

On to `CC(C)(O)/C=C/C(=O)[C@](C)(O)[C@H]1[C@H](O)C[C@@]2(C)[C@@H]3CC=C4[C@@H](C=C(O[C@@H]5O[C@H](CO)[C@@H](O)[C@H](O)[C@H]5O)C(=O)C4(C)C)[C@]3(C)C(=O)C[C@]12C`, for which the activation in assay [1] is -13.7%. Also, the Potency result in assay [2] and in assay [3] was “inactive” in each case.

On to `CC(C)(O)C1=CCC23COC(C2)C(O)(C(=O)O)CCC13` (stereo not drawn), for which, in assay [1], the activation was -6.87%. Also, the Potency result in assay [2] and in assay [3] was “inactive” each time.

Turning to `CC(C)(C)c1cc(CN2CCN(CC(O)c3ccc(Cl)cc3)CC2)cc(C(C)(C)C)c1O` (stereo not drawn), the activation in assay [1] was -0.477%. For the same compound, the Potency result in assay [2] and in assay [3] was “inactive” throughout.

As to `COc1ccc(C2OCC3C(c4cc(OC)c5c(c4)OCO5)OCC23)cc1OC` (stereo not drawn), the activation in assay [1] was -8.4%. The Potency result in assay [2] and in assay [3] was “inactive” throughout.

With `COc1cc(COC2OC(CO)C(O)C(O)C2O)cc(OC)c1O` (stereo not drawn), the activation in assay [1] is -6.87%. In addition, the Potency entry in assay [2] and in assay [3] was “inactive” in each case.

With `CC(C)C1CCC(CO)=CC1/C=C(\CO)C(=O)OCC1(O)CCC(C(C)C)C2C=C(C(=O)O)COC(=O)C21` (stereo not drawn), the activation in assay [1] was 9.16%. In addition, the Potency result in assay [2] and in assay [3] was “inactive” in each case.

`COc1ccc(-n2c(SCC#N)nc3sc4c(c3c2=O)CCCC4)cc1`: the activation in assay [1] was -16.1%. The Potency result in assay [2] and in assay [3] was “inactive” throughout.

In the case of `CN1[C@@H]2CC[C@H]1CC(NC(=O)n1c(=O)[nH]c3ccccc31)C2` (stereo partly drawn), the activation in assay [1] is -9.21%. Besides, the Potency entry in assay [2] and in assay [3] was “inactive” each time.

With `C=C1C(=O)OC2C(OC(=O)C=C(C)C)C(C)=C3C(=O)C=C(C)C3C(O)C12` (stereo not drawn), the Potency in assay [1] is 14.8 µM (active). Moreover, the Potency entry in assay [2] and in assay [3] was “inactive” in each case.

Regarding `CC/C=C(\C(=O)N[C@@H]1C(=O)N2C(C(=O)OCOC(=O)C(C)(C)C)=C(COC(N)=O)CS[C@H]12)c1csc(N)n1`, in assay [1], the activation was 2.82% and -18.4%. The Potency entry in assay [2] and in assay [3] was “inactive” throughout.

For the compound `CSCC1OC(n2cnc3c(N)ncnc32)C(O)C1O` (stereo not drawn), the activation in assay [1] is 6.11%. Also, the Potency result in assay [2] and in assay [3] was “inactive” each time.
